The panel holds about 83,000 compounds, 20% with a hit somewhere; the sample as a whole holds those more often.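 96-well plates, one dose, 48 hours. Percent growth reported; active if below 10.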 The source made the active and inactive calls.
What was measured:
Experiment in all cases: NCI-60 one-dose screen, 48 h (100 = growth as untreated, 0 = no growth, -100 = all killed)
Conditions in all cases: 10 µM unless noted
[1] = system: DU-145 prostate
[2] = system: K-562 leukemia
[3] = system: MALME-3M melanoma
[4] = system: MDA-MB-231 breast
[5] = system: RXF 393 renal
[6] = system: SF-268 CNS
[7] = system: SF-539 CNS
[8] = system: UACC-257 melanoma
[9] = system: M14 melanoma
[10] = system: HCT-15 colon
[11] = system: SNB-75 CNS
[12] = system: SNB-19 CNS
[13] = system: U251 CNS
[14] = system: PC-3 prostate
[15] = system: SK-MEL-5 melanoma
[16] = system: UACC-62 melanoma
[17] = system: LOX IMVI melanoma
[18] = system: SK-MEL-28 melanoma
[19] = system: HT29 colon

Measured: growth

C=C(CN1CC=CCC1)[C@@H]1CC[C@]2(C(=O)OC)CC[C@]3(C)[C@H](CC[C@@H]4[C@@]5(C)CC[C@H](OC(C)=O)C(C)(C)[C@@H]5CC[C@]43C)[C@@H]12
inactive: [1] 107% | [2] 57.9% | [3] 92.9% | [4] 99.2% | [5] 101% | [6] 92.5% | [7] 93.3% | [8] 91.9% | [9] 86.1% | [10] 105% | [11] 88.4% | [12] 86% | [13] 83.2% | [14] 61.4% | [15] 90.3% | [16] 80.7% | [17] 99.7% | [18] 94.9%

C#CC[C@@H]1C[C@]2(C)[C@H]3CC[C@@H]4[C@H]5C(C(=C)C)CC[C@]5(C(=O)NCCCN5CCN(CCCN)CC5)CC[C@@]4(C)[C@]3(C)CC[C@H]2C(C)(C)[C@H]1OC(C)=O (stereo not given in full)
inactive: [3] 67.8% | [6] 85.5% | [8] 72.1% | [15] 83.3%
active: [1] -92% | [2] -19.8% | [4] -83.3% | [5] -87.4% | [7] -91.3% | [9] -80.5% | [10] -50.4% | [19] -68.7% | [11] -95.7% | [12] -8.5% | [14] 8.53% | [16] -85.6% | [17] -85.3% | [18] -59.5%

COc1ccc2nc(C)cc(Nc3ccccc3O)c2c1
active: [2] 6.3% | [3] -12.4% | [4] 9.5% | [5] -41.7% | [7] -72.7% | [11] -93.2% | [17] 2.48%
inactive: [1] 63.9% | [6] 64.8% | [8] 75.1% | [9] 81.8% | [10] 32.8% | [19] 18.9% | [12] 26% | [14] 47.1% | [15] 72.9% | [16] 56.5% | [18] 33.4%

O=C(NC1CC1)c1ccc(-c2nc3ccc4[nH]ncc4c3c3c2CCCC3)cc1
inactive: [1] 38.2% | [2] 24.4% | [3] 53.8% | [4] 45.7% | [6] 35.1% | [7] 31.3% | [8] 60.2% | [9] 44.7% | [10] 29% | [19] 35.2% | [12] 65.3% | [13] 34.5% | [14] 43.1% | [15] 55.2% | [17] 38.7% | [18] 47.4%
active: [5] -9.49% | [11] -5.58%

CCc1ccc(Nc2cc(C)c3ccc(O)cc3n2)cc1
inactive: [1] 94.8% | [2] 20.3% | [3] 17.5% | [4] 31.1% | [5] 52.6% | [6] 68.1% | [7] 89.1% | [8] 39.4% | [9] 45.4% | [10] 70.7% | [11] 57.8% | [12] 96.5% | [13] 60.9% | [14] 62.2% | [15] 60.6% | [16] 30.8% | [17] 48.5% | [18] 95.6%

CC1CCN(Cc2ccc(NC(=O)c3cc4ccc5cccnc5c4[nH]3)cc2)CC1
inactive: [3] 10.2% | [4] 23.2% | [6] 37.4% | [10] 22.2% | [11] 14.5% | [12] 64.6% | [14] 41.6%
active: [1] 2.24% | [2] 8.98% | [5] -3.5% | [7] 8.44% | [8] -40.6% | [9] -22.5% | [15] 2% | [16] -65.4% | [17] 8.82% | [18] -31.9%

CC(=O)c1ccc(-n2c(-c3cc(-c4ccsc4)n[nH]3)n[nH]c2=S)cc1
inactive: [1] 110% | [2] 105% | [3] 106% | [4] 105% | [5] 106% | [6] 107% | [7] 97.5% | [8] 101% | [9] 97.8% | [10] 96.5% | [19] 94.1% | [11] 91.2% | [12] 101% | [14] 84.3% | [15] 101% | [16] 95.9% | [17] 99% | [18] 98.8%

CSC1=NC(=Nc2c(C)cccc2C)C2(CCC(C(C)(C)C)CC2)N1c1ccc(Cl)cc1 (stereo not given)
inactive: [1] 40.3% | [2] 17.7% | [3] 38.5% | [4] 61.8% | [5] 38% | [6] 42.8% | [7] 46.5% | [8] 54.1% | [9] 49.5% | [10] 31.9% | [11] 74.8% | [12] 75.3% | [13] 30.6% | [14] 47.9% | [15] 47.6% | [17] 20.8% | [18] 79.5%

Nc1nc(N)c2cc(Sc3ccc(Cl)cc3)ccc2n1
active: [2] 4.88%
inactive: [1] 29.7% | [3] 56.7% | [4] 31.3% | [5] 42.4% | [6] 31.1% | [7] 35% | [8] 40.1% | [9] 27.8% | [10] 20.5% | [19] 14.8% | [11] 48.2% | [12] 40% | [13] 24.7% | [14] 25.2% | [15] 17.8% | [17] 27% | [18] 54%
